In PubChem BioAssay (NCI):
The panel holds about 79,000 compounds, 15% with a hit somewhere; the sample as a whole holds those more often. Calls of active or inactive are those of the source. No stated cut-off is given here; in the data, active means growth inhibition above about 70%; inactive means the rest.

Key:
[1] = NCI Yeast Anticancer Drug Screen. Data for the mlh1 strain (AID 171);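 further: 0% = growth of vehicle-treated control cultures of the same strain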; conditions: S. cerevisiae mlh1 strain growth inhibition, hits give high values
In short: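 Compounds are applied to a genetically altered yeast strain, and its growth is compared with that of vehicle-treated cultures to give percent inhibition.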

[2] = NCI Yeast Anticancer Drug Screen. Data for the mlh1 rad18 strain (AID 175); conditions: S. cerevisiae mlh1 rad18 strain growth inhibition, hits give high values
In short: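 Cells of a genetically altered yeast strain, deficient in DNA damage repair, were treated with compound. Their growth was then compared with that of vehicle-treated cultures to give inhibition.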

[3] = NCI Yeast Anticancer Drug Screen. Data for the rad18 strain (AID 177); conditions: S. cerevisiae rad18 mutant growth inhibition, hits give high values
In short: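 Compounds are applied to a repair-deficient yeast strain, and growth is compared with that of vehicle-treated cultures to give percent inhibition.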

[4] = NCI Yeast Anticancer Drug Screen. Data for the rad52 strain (AID 147);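 further: 0% = growth of vehicle-treated control cultures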; conditions: S. cerevisiae rad52 mutant growth inhibition, hits give high values
In short: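 DNA repair-defective yeast; compound exposure; growth scored against vehicle controls.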

[5] = NCI Yeast Anticancer Drug Screen. Data for the wt1 strain (AID 149);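 further: 0% = growth of vehicle-treated wt1 cultures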; conditions: S. cerevisiae wt1 strain (SPY 50644) growth inhibition, hits give high values
In short: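 Growth inhibition read against vehicle controls after compound exposure of the wt1 yeast strain.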

[6] = NCI Yeast Anticancer Drug Screen. Data for the rad50EPP+ strain (AID 151);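 further: 0% = growth of vehicle-treated control cultures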; conditions: S. cerevisiae rad50 mutant strain, hits give high values
In short: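 rad50EPP+ yeast treated with test compounds. Readout: growth vs vehicle control.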

[7] = NCI Yeast Anticancer Drug Screen. Data for the mgt1 strain (AID 153); conditions: S. cerevisiae mgt1 mutant growth inhibition, hits give high values
In short: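 Growth inhibition relative to vehicle controls was scored for the mgt1 yeast strain after compound exposure.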

[8] = NCI Yeast Anticancer Drug Screen. Data for the rad50 strain (AID 155);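 further: 0% = growth of vehicle-only cultures of the same strain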; conditions: S. cerevisiae rad50 strain growth inhibition, hits give high values
In short: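 Readout: growth inhibition relative to vehicle-treated cultures. Compound exposure was carried out in a genetically defined yeast strain deficient in DNA damage repair.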

[9] = NCI Yeast Anticancer Drug Screen. Data for the mec2-1 strain (AID 157); conditions: S. cerevisiae mec2-1 strain, hits give high values
In short: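 Growth inhibition is read against vehicle-treated controls after compound exposure of the mec2-1 yeast strain, which is defective in DNA damage repair or cell cycle control.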

[10] = NCI Yeast Anticancer Drug Screen. Data for the rad14 strain (AID 159);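 further: 0% = growth of vehicle-treated control cultures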; conditions: S. cerevisiae rad14 strain growth inhibition, hits give high values
In short: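 Growth inhibition vs vehicle controls; genetically altered yeast strain (DNA damage repair defect) treated with test compounds.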

[11] = NCI Yeast Anticancer Drug Screen. Data for the sgs1 mgt1 strain (AID 161);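 further: 0% = growth of cultures given vehicle only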; conditions: S. cerevisiae sgs1 mgt1 strain, hits give high values
In short: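 This yeast growth screen uses a strain with defined DNA-repair lesions; compound-treated growth is compared with vehicle-treated growth.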

[12] = NCI Yeast Anticancer Drug Screen. Data for the CLN2oe strain (AID 163);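 further: 0% = growth of vehicle-only control cultures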; conditions: S. cerevisiae CLN2oe strain, hits give high values
In short: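 Compound-treated yeast; growth vs vehicle ctrl = % inhibition. Genetically altered strain (cell-cycle control).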

[13] = NCI Yeast Anticancer Drug Screen. Data for the cln2 rad14 strain (AID 165);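 further: 0% = growth equal to vehicle treated cultures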; conditions: S. cerevisiae cln2 rad14 strain, hits give high values
In short: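 Growth inhibition, relative to vehicle-treated controls, is the read-out. The test organism is a yeast strain with defined genetic alterations, cln2 rad14.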

[14] = NCI Yeast Anticancer Drug Screen. Data for the bub3 strain (AID 167); conditions: S. cerevisiae bub3 mutant strain, hits give high values
In short: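 Readout: yeast growth inhibition, expressed relative to vehicle-only wells. The test organism is a mutant strain from a panel with lesions in DNA repair or checkpoint genes.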

[15] = NCI Yeast Anticancer Drug Screen. Data for the wt2 strain (AID 169);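 further: 0% = growth of vehicle-treated yeast cultures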; conditions: S. cerevisiae wt2 strain growth inhibition, hits give high values
In short: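 Compound exposure of yeast; growth compared with vehicle controls; inhibition reported.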

[16] = NCI Yeast Anticancer Drug Screen. Data for the sgs1 strain (AID 173);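 further: 0% = growth of vehicle-only control cultures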; conditions: S. cerevisiae sgs1 mutant, hits give high values
In short: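 Compounds applied to genetically altered yeast; growth compared with vehicle-treated cultures to give % inhibition.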

[17] = at 5.0 µM (retest, dose inferred, filed as 0.5)
[18] = at 50.0 µM (retest, dose inferred, filed as 5.0)

Measured: growth inhibition

CC[C@@]1(OC(=O)CCC(=O)O)C(=O)OCc2c1cc1n(c2=O)Cc2cc3ccccc3nc2-1
active: [1]; at 33.0 µM 70% | [1]; at 100.0 µM 83% | [2]; [18] 85% | [3]; at 100.0 µM 81%
inactive: [1]; at 1.2 µM -9% | [1]; at 3.7 µM -7% | [1]; at 11.0 µM 2% | [2]; [17] 16% | [3]; at 1.2 µM 6% | [3]; at 3.7 µM 10% | [3]; at 11.0 µM 27% | [3]; at 33.0 µM 68%

O=C(O)c1cccc2cccc(-c3c4ccc(=O)cc-4oc4cc(O)ccc34)c12
active: [4]; at 11.0 µM 79% | [4]; at 33.0 µM 78% | [4]; at 100.0 µM 94% | [5]; at 100.0 µM 94% | [6]; at 11.0 µM 70% | [6]; at 33.0 µM 73% | [6]; at 100.0 µM 93% | [7]; at 11.0 µM 79% | [7]; at 33.0 µM 88% | [7]; at 100.0 µM 96% | [8]; at 11.0 µM 82% | [8]; at 33.0 µM 79% | [8]; [18] 97% | [8]; at 50.0 µM 90.5% | [8]; at 100.0 µM 92% | [9]; at 11.0 µM 85% | [9]; at 33.0 µM 85% | [9]; [18] 94% | [9]; at 50.0 µM 91.5% | [9]; at 100.0 µM 93% | [10]; at 33.0 µM 74% | [10]; at 100.0 µM 93% | [11]; [18] 95% | [12]; at 11.0 µM 70% | [12]; at 33.0 µM 81% | [12]; at 100.0 µM 90% | [13]; [18] 95% | [14]; [17] 72% | [14]; at 11.0 µM 91% | [14]; at 33.0 µM 93% | [14]; [18] 94% | [14]; at 100.0 µM 92% | [15]; at 33.0 µM 85% | [15]; at 100.0 µM 96% | [1]; at 33.0 µM 87% | [1]; at 100.0 µM 91% | [16]; at 11.0 µM 74% | [16]; at 33.0 µM 85% | [16]; at 100.0 µM 95% | [2]; [18] 98% | [2]; at 50.0 µM 90% | [3]; at 11.0 µM 71% | [3]; at 33.0 µM 79% | [3]; at 100.0 µM 94%
inactive: [4]; at 1.2 µM 8% | [4]; at 3.7 µM 33% | [5]; at 1.2 µM -5% | [5]; at 3.7 µM 5% | [5]; at 11.0 µM 54% | [5]; at 33.0 µM 69% | [6]; at 1.2 µM 10% | [6]; at 3.7 µM 29% | [7]; at 1.2 µM 20% | [7]; at 3.7 µM 41% | [8]; at 1.2 µM 29% | [8]; at 3.7 µM 56% | [8]; [17] 29% | [9]; at 1.2 µM 18% | [9]; at 3.7 µM 24% | [9]; [17] 53% | [10]; at 1.2 µM 10% | [10]; at 3.7 µM 13% | [10]; at 11.0 µM 55% | [11]; [17] 1% | [12]; at 1.2 µM 16% | [12]; at 3.7 µM 9% | [13]; [17] 61% | [14]; at 1.2 µM 34% | [14]; at 3.7 µM 69% | [15]; at 1.2 µM 17% | [15]; at 3.7 µM 26% | [15]; at 11.0 µM 48% | [1]; at 1.2 µM 7% | [1]; at 3.7 µM 18% | [1]; at 11.0 µM 63% | [16]; at 1.2 µM 34% | [16]; at 3.7 µM 31% | [2]; [17] 27% | [3]; at 1.2 µM 18% | [3]; at 3.7 µM 23%

COc1ccc(N2CN(C)CSC2=S)cc1
active: [4]; at 100.0 µM 72% | [6]; at 33.0 µM 81% | [6]; at 100.0 µM 90% | [8]; [18] 95% | [8]; at 100.0 µM 83% | [9]; [17] 73% | [9]; [18] 96% | [9]; at 100.0 µM 75% | [14]; [18] 83% | [14]; at 100.0 µM 73% | [16]; at 100.0 µM 71% | [2]; [18] 97%
inactive: [4]; at 1.2 µM -27% | [4]; at 3.7 µM -11% | [4]; at 11.0 µM -1% | [4]; at 33.0 µM 43% | [5]; at 1.2 µM -18% | [5]; at 3.7 µM -14% | [5]; at 11.0 µM -22% | [5]; at 33.0 µM -1% | [5]; at 100.0 µM 58% | [6]; at 1.2 µM -36% | [6]; at 3.7 µM 10% | [6]; at 11.0 µM 58% | [7]; at 1.2 µM -51% | [7]; at 3.7 µM -48% | [7]; at 11.0 µM -36% | [7]; at 33.0 µM -11% | [7]; at 100.0 µM 61% | [8]; at 1.2 µM -20% | [8]; at 3.7 µM 3% | [8]; [17] 61% | [8]; at 11.0 µM 25% | [8]; at 33.0 µM 63% | [8]; at 50.0 µM 10.6% | [9]; at 1.2 µM -17% | [9]; at 3.7 µM -29% | [9]; at 11.0 µM -22% | [9]; at 33.0 µM -2% | [9]; at 50.0 µM 8.85% | [10]; at 1.2 µM -24% | [10]; at 3.7 µM -22% | [10]; at 11.0 µM -21% | [10]; at 33.0 µM -11% | [10]; at 100.0 µM 40% | [11]; [17] -20% | [11]; [18] 59% | [12]; at 1.2 µM -23% | [12]; at 3.7 µM -23% | [12]; at 11.0 µM -39% | [12]; at 33.0 µM -9% | [12]; at 100.0 µM 24% | [13]; [17] 22% | [13]; [18] 59% | [14]; at 1.2 µM -12% | [14]; at 3.7 µM -11% | [14]; [17] 35% | [14]; at 11.0 µM -12% | [14]; at 33.0 µM 32% | [15]; at 1.2 µM -25% | [15]; at 3.7 µM -15% | [15]; at 11.0 µM -22% | [15]; at 33.0 µM -7% | [15]; at 100.0 µM 58% | [1]; at 1.2 µM -53% | [1]; at 3.7 µM -52% | [1]; at 11.0 µM -48% | [1]; at 33.0 µM -3% | [1]; at 100.0 µM 57% | [16]; at 1.2 µM -43% | [16]; at 3.7 µM -41% | [16]; at 11.0 µM -39% | [16]; at 33.0 µM 7% | [2]; [17] 51% | [2]; at 50.0 µM 56.4% | [3]; at 1.2 µM -67% | [3]; at 3.7 µM -64% | [3]; at 11.0 µM -53% | [3]; at 33.0 µM -41% | [3]; at 100.0 µM 52%
